Experimental findings from PubChem BioAssay (NCATS) are described below.

“And” between values parts separate entries of the source, which are not always exact repeats. Equal entries are not always repeated. Records with an inconclusive call do not appear. The source made the active and inactive calls. Unless noted, the call rests on the fitted dose curve.

Test [1] is described as follows: qHTS for Inhibitors of the Functional Ribonucleoprotein Complex (vRNP) of Lassa (LASV) Arenavirus: Viability assay - alamar blue signal for LASV Primary Screen (AID 1347083; calls by dose curve; tested in HEK293 reporter line; further: nearly all actives have a fitted effect of over 80% in size; further: potency means the concentration at half of the fitted maximal effect). For orientation: Quantitative high-throughput screening tests each substance at several concentrations.
Test [2] can be described thus: Cytotoxicity counterscreen for inhibitors of SARS-CoV-2 cell entry (AID 1645845). Further: nearly all actives have a fitted effect of over 50% in size. The procedure, abridged:
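ATP-content luminescence (ATPLite 1step, 15 min RT) read after 48 h compound exposure of Expi293F cells stably expressing human ACE2; normalized to cells-only wells and media-only wells.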
For orientation: A counterscreen serves to expose hits that act by an unwanted route or on another target.

Test [3] in a line: Primary qHTS to identify inhibitors of SARS-CoV-2 cell entry (AID 1645846). Further: nearly all actives have a fitted effect of over 45% in size. Particulars: activity change, negative = inhibition: at 57.1 µM (top of the series) unless noted. In outline: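 Entry measured by luciferase signal 48 h after adding SARS-CoV-2-S pseudotyped MLV particles to HEK293-ACE2 cells preincubated 1 h with compounds. Normalisation: bald particles and spike particles.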

For the next test, the system named is CRL-7250. Put plainly: qHTS assay to identify novel small-molecules to repurpose for Merkel cell carcinoma treatment (AID 1296009; active means well fitted curve in the direction sought with a large enough effect; an effect the other way counts as inactive or inconclusive; further: nearly all actives have a fitted effect of over 60% in size). Particulars: MCC and control cell lines, CellTiter-Glo viability, 72 h; series mostly up to 92 µM. In outline:
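Cell viability measured by CellTiter-Glo following 72 hr compound treatment at 37 degree celsius, with NPC and MIPE libraries tested in 8- and 11-point concentration series.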

Test [4] in a line: qHTS for Inhibitors of the Functional Ribonucleoprotein Complex (vRNP) of Lymphocytic Choriomeningitis Arenaviruses (LCMV): Viability assay - alamar blue signal for LCMV Primary Screen (AID 1347085; calls by dose curve; tested in HEK293 reporter line; further: nearly all actives have a fitted effect of over 80% in size; further: potency means the concentration at half of the fitted maximal effect).
Test [5] addresses Nucleoprotein (Lymphocytic choriomeningitis virus (strain Armstrong)) (UniProt P09992). Put plainly: qHTS for Inhibitors of the Functional Ribonucleoprotein Complex (vRNP) of Lymphocytic Choriomeningitis Arenaviruses (LCMV): LCMV Primary Screen - GLuc reporter signal (AID 1347086). Further: nearly all actives have a fitted effect of over 70% in size. Further: potency means the concentration at half of the fitted maximal effect. On activity change, negative = inhibition: on the % scale 0 is the no-effect control and ±100 the full control effect.
The nature of test [6]: qHTS for Inhibitors of the Functional Ribonucleoprotein Complex (vRNP) of Lassa (LASV) Arenavirus: LASV Primary Screen - GLuc reporter signal (AID 1347082; calls by dose curve; tested in HEK293 reporter line; further: on the % scale 0 is the no-effect control and ±100 the full control effect; nearly all actives have a fitted effect of over 60% in size).
Test [7] can be described thus: qHTS profiling of the MIPE4 collection as inhibitors of Plasmodium falciparum (3D7) proliferation (AID 743344; call rule not given here;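 further: scaled between DMSO vehicle wells and 0.29 µM artemisinin as full inhibition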). As to conditions: P. falciparum 3D7 in erythrocytes, SYBR Green DNA fluorescence, 72 h; at 28.5 µM (top of the series) unless noted. In outline:
(§1)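 Parasite DNA was quantified by SYBR Green I fluorescence (ex 485, em 535 nm) after overnight lysis in saponin/Triton buffer at room temperature. Cultures at 0.3% parasitemia and 2.5% hematocrit were first exposed to compound for 72 h at 37 C; signals were normalised to artemisinin (0.29 uM) and vehicle wells.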

Test [8] is described as follows: qHTS profiling of the MIPE4 collection as inhibitors of Plasmodium falciparum (DD2) proliferation (AID 743345; call rule not given here). Particulars: P. falciparum Dd2 in erythrocytes, SYBR Green DNA, 72 h; at 28.5 µM (top of the series) unless noted. In outline:
as §1

Test [9] in a line: qHTS profiling of the MIPE4 collection as inhibitors of Plasmodium falciparum (DD2) proliferation (Rep 2) (AID 743346; call rule not given here). Particulars: P. falciparum Dd2 in erythrocytes, SYBR Green DNA, 72 h; at 28.5 µM (top of the series) unless noted. In outline:
as §1

Test [10] in a line: qHTS profiling of the MIPE4 collection as inhibitors of Plasmodium falciparum (HB3) proliferation (AID 743347; call rule not given here;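 further: plate controls were DMSO vehicle wells for no effect and artemisinin wells for full effect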). As to conditions: P. falciparum HB3 in erythrocytes, SYBR Green DNA, 72 h; at 28.5 µM (top of the series) unless noted. The procedure, abridged: as §1
Test [11] concerns the target Nuclear receptor subfamily 1 group I member 3 (Homo sapiens) (UniProt Q14994). Put plainly: Primary qHTS for antagonist of constitutive androstane receptor (CAR) against the NCATS DSHEA and TCM libraries (AID 1794836; active means well fitted curve in the direction sought with a large enough effect; an effect the other way counts as inactive or inconclusive;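 further: HepG2 cells stably expressing hCAR with CYP2B6 luciferase reporter stimulated by CITCO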). The procedure, abridged: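 Antagonist mode: CAR reporter luminescence (ONE-Glo) in HepG2-CYP2B6-hCAR cells stimulated with 48 uM CITCO (final) over 24 h at 37 C, compounds titrated; viability read first by CellTiter-Fluor fluorescence.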

The nature of test [12]: KB-8-5-11 P-gp reporter qHTS against the NCATS DSHEA and TCM libraries (AID 1919977; active means well fitted curve in the direction sought with a large enough effect; an effect the other way counts as inactive or inconclusive; further: 0% is about no effect). In outline:
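CellTiter-Glo luminescence measured viability after ~72 h exposure (37C, 5% CO2) of KB-8-5-11 cervical adenocarcinoma cells overexpressing P-gp. Colchicine was omitted during assay. Substances were tested as titrations.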

Test [13] has as its target Alpha-galactosidase (Coffea arabica) (UniProt Q42656). Put plainly: Counterscreen for Glucocerebrosidase Inhibitors: qHTS Assay for Coffee Bean alpha-Galactosidase at pH 4.5 (AID 957; active means well fitted curve in the direction sought with a large enough effect; an effect the other way counts as inactive or inconclusive;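 further: plate controls were enzyme alone for no effect and no enzyme for full effect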). In outline: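 Fluorogenic read-out: 4-methylumbelliferone at Ex 365/Em 440 nm after NaOH/glycine stop (pH 10). Enzyme 2 nM, 4-MU-alpha-galactoside 80 uM, citrate buffer pH 4.5, 20 min RT; normalized to no-enzyme and enzyme controls.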

The target is the same in test [14]. Put plainly: Counterscreen for Glucocerebrosidase Inhibitors: qHTS Assay for Coffee Bean alpha-Galactosidase at pH 5.9 (AID 998; active means well fitted curve in the direction sought with a large enough effect; an effect the other way counts as inactive or inconclusive;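 further: plate controls were uninhibited enzyme for no effect and no-enzyme basal signal for full effect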). The procedure, abridged:
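Fluorogenic 4-MU substrate hydrolysis, 80 uM substrate and 2 nM coffee bean alpha-galactosidase, pH 5.9 citrate buffer, 20 min at room temperature, then NaOH/glycine stop. Titration 0.7 nM–77 uM, normalized to no-enzyme and enzyme controls, AC50 via Hill equation.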

Test [15] in a line: Primary qHTS for Huh7 cytotoxicity: counterscreen for inhibitors of MERS-S pseudotyped particle cell entry (AID 1479147). As to conditions: outcome: dose series up to 57.1 µM unless noted.
Test [16] in a line: Primary qHTS for inhibitors of MERS-S pseudo-typed particle cell entry (AID 1479149). Further: nearly all actives have a fitted effect of over 60% in size.
Test [17] can be described thus: Primary qHTS for Vero E6 cytotoxicity: counterscreen for inhibitors of SARS-S pseudo-typed particle cell entry (AID 1479150). Particulars: outcome: dose series up to 57.1 µM unless noted.
Test [18] can be described thus: Confirmatory qHTS for VERO E6 Cytotoxicity Assay: Counterscreen for SARS-CoV-2 CPE Assay (AID 1508605). Further: on the % scale 0 is the no-effect control and ±100 the full control effect; nearly all actives have a fitted effect of over 60% in size.
Test [19] in a line: Confirmatory qHTS for activators (rescue) of SARS-CoV-2 Cytopathic Effect (CPE) (AID 1508606). Further: nearly all actives have a fitted effect of over 70% in size. Further: potency means the concentration at half of the fitted maximal effect.
The nature of test [20]: Confirmatory qHTS to identify inhibitors of SARS-CoV-2 cell entry (AID 1645844). Further: potency means the concentration at half of the fitted maximal effect; nearly all actives have a fitted effect of over 45% in size. The procedure, abridged: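 Luminescence entry read-out after 48 h: spike-pseudotyped MLV particles (Wuhan-Hu-1, 19-aa C-terminal truncation) added to compound-pretreated (1 h) HEK293-ACE2 cells; Data were normalised to bald PP and spike PP wells.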

Sequence of Alpha-galactosidase (Coffea arabica) (Q42656 whole entry, looked up): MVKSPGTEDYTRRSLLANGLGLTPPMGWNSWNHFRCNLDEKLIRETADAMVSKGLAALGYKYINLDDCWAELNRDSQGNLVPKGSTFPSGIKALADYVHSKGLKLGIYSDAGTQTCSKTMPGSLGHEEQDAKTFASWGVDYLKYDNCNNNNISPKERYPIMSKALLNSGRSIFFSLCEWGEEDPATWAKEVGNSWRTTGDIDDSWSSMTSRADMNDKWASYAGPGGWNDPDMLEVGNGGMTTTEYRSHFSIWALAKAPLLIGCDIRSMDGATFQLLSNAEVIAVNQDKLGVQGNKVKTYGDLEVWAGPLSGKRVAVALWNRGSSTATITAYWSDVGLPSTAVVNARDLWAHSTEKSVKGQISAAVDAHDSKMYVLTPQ
Sequence of Nucleoprotein (Lymphocytic choriomeningitis virus (strain Armstrong)) (P09992 whole entry, looked up): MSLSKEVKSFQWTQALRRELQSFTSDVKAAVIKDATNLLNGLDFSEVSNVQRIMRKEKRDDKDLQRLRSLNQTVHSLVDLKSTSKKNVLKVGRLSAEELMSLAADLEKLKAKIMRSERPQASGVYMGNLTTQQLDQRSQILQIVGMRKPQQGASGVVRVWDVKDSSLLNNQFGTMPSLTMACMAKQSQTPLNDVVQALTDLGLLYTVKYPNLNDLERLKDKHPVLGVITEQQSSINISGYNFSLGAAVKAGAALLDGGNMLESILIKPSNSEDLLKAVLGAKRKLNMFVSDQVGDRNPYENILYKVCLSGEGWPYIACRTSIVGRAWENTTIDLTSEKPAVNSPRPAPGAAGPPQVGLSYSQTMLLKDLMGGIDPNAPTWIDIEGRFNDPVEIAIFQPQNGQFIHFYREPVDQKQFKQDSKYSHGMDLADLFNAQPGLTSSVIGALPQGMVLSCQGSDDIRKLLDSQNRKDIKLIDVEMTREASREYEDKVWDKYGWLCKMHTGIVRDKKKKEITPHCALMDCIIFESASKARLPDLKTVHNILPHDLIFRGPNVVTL
Sequence of Nuclear receptor subfamily 1 group I member 3 (Homo sapiens) (Q14994 whole entry, looked up): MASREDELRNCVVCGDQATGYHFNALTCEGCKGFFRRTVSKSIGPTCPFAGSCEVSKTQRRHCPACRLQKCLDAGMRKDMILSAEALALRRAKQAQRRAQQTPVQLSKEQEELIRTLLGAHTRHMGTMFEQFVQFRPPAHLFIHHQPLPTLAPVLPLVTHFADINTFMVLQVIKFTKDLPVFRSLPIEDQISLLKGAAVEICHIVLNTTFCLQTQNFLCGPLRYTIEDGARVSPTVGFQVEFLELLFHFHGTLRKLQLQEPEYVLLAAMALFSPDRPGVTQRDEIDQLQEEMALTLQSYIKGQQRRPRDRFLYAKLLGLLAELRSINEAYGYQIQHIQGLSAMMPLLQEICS

`CCCCCCCCCCCC1=C(O)C(=O)C=C(O)C1=O`: the Potency in test [1] was 4.85 µM (active). The Potency result (in [2]; in test [3]; in the test on CRL-7250) was “inactive” in each case.

As for `NC1=N[C@@]2(c3cc(NC(=O)c4ccc(F)cn4)ccc3F)COC[C@@H]2CS1`, the Potency was 17.2 µM (active) in test [1] and 19.3 µM (active) in test [4]. Further, the Potency result in the test on CRL-7250 is “inactive”.

Turning to `COc1ccc2c(c1)c(C1=C(c3c[nH]c4ccccc34)C(=O)NC1=O)cn2CCCN(C)C`, in [1], the Potency is 0.485 µM (active). Further, the Potency result in the test on CRL-7250 is “inactive”.

As for `COc1cccc(Nc2c(C(N)=O)cnc3c(C)cc(S(=O)(=O)c4cccc(C(=O)N(C)C)c4)cc23)c1`, the Potency in [1] is 21.1 µM (active); in [4], 13.3 µM (active); in test [5] it was 16.8 µM (active). For the same molecule, the Potency entry (in test [2]; in test [3]; in the test on CRL-7250) was “inactive” throughout.

`Nc1ncnc2c1c(-c1cccc(OCc3ccccc3)c1)cn2C1CC(CN2CCC2)C1` (stereo not drawn): the Potency entry (in test [6]; in test [1]; in [5]; in test [2]; with CRL-7250) was “inactive” in each case.

With `CC(C)(OCc1nn(Cc2ccccc2)c2ccccc12)C(=O)O`, the Potency entry (in test [6]; in test [2]; in test [3]; in the test with CRL-7250) was “inactive” each time.

As for `CN(CC(=O)N(Cc1ccc(C2CCCCC2)cc1)c1ccc(C(=O)O)c(O)c1)S(=O)(=O)c1c(F)c(F)c(F)c(F)c1F`, the Potency entry (in test [6]; in test [5]; in test [2]; in the test on CRL-7250) was “inactive” each time. The Potency in test [1] is 27.3 µM (active). Also, the activity change, negative = inhibition in [3] was -15.1%.

Take `CC1(C)CC(O)CC(C)(C)N1[O]`: in [7], the parasite growth, % of DMSO control came to 99.3%. In [8], the parasite growth remaining, % of DMSO control (lower = more inhibition) amounted to 97.3%. In addition, the parasite growth, % of control (lower = inhibition) in test [9] worked out at 73%. This molecule came in with a growth, % of control in test [10] of 60.2%. The Potency result (in test [6]; in test [1]; in test [5]; with CRL-7250) was “inactive” throughout.

As for `Nc1ncnc2ccccc12`, the Potency in [1] was 15.3 µM (active); in test [4], 12.2 µM (active); in test [5], 24.3 µM (active). Further, the Potency entry (in test [2]; in the test on CRL-7250) was “inactive” each time. Moreover, the activity change, negative = inhibition in test [3] is 2.32%.

For `Cc1cc2nc3c(=O)[nH]c(=O)nc-3n(CC(O)C(O)C(O)CO)c2cc1C` (stereo not drawn), the Potency entry (in test [6]; in test [1]; in test [2]; in test [3]; in [11]; with CRL-7250) was “inactive” in each case. For the same molecule, the molecule was classed as inactive in test [12].

In the case of `CN(C)CC[C@H](c1ccc(Cl)cc1)c1ccccn1`, the molecule was called inactive in test [13] and in test [14]. Also, the Potency entry (in test [6]; in test [4]; in test [5]; in the test on CRL-7250) was “inactive” throughout.

With `CC[C@H](NC(=O)[C@H](C)NC)C(=O)N1C[C@@H](O)C[C@H]1Cc1c(-c2[nH]c3cc(F)ccc3c2C[C@H]2C[C@H](O)CN2C(=O)[C@H](CC)NC(=O)[C@H](C)NC)[nH]c2cc(F)ccc12`, the Potency in test [1] is 6.85 µM (active); in test [4], 3.85 µM (active); in test [5], 7.69 µM (active). In addition, in the test with CRL-7250, the Potency result is “inactive”.

In the case of `CCCCOc1ccc(C(=O)Nc2ccc(F)cc2F)cc1`, the Potency result (in test [6]; in [5]; in test [3]; in the test on CRL-7250) was “inactive” each time.

As to `Cc1ccc2c(c1)c1c(n2CCc2ccc(C)nc2)CCN(C)C1`, the Potency result (in [6]; in test [5]; in the test with CRL-7250) was “inactive” throughout.

On to `COc1cc(N2CCC(C(N)=O)CC2)ccc1Nc1nc(N)c(Cl)c(Nc2ccccc2S(=O)(=O)C(C)C)n1`, for which the Potency in test [1] was 12.2 µM (active); in test [4], 1.72 µM (active); in test [5], 0.769 µM (active). Besides, the Potency entry in the test with CRL-7250 is “inactive”.

Turning to `CCCc1nc(C(C)(C)O)c(C(=O)O)n1Cc1ccc(-c2ccccc2-c2nn[nH]n2)cc1`, the Potency result (in test [6]; in test [4]; in test [5]; in test [16]; in test [2]; in the test on CRL-7250) was “inactive” in each case. For the same molecule, the molecule was classed as inactive in test [15] and in [17]. Moreover, the activity change, negative = inhibition in test [3] is -8.69% and -17.9%.

Consider `CS(=O)(=O)c1ccc(-c2cnc(N)c(C(=O)Nc3ccccc3)n2)cc1`, for which the Potency result (in test [6]; in [5]; in the test with CRL-7250) was “inactive” throughout. Further, in test [3], the activity change, negative = inhibition is -1.17%.

Take `CN(C)C(=O)[C@H](O)[C@H](Cc1ccccc1)NC(=O)c1cc2cc(Cl)ccc2[nH]1`: the Potency entry (in test [6]; in [4]; in test [5]; in test [2]; with CRL-7250) was “inactive” throughout. In [3], the activity change, negative = inhibition is -8.95%.

On to `COC(=O)[C@H](CCCN=C(N)N)NS(=O)(=O)c1ccc(C)cc1`, for which the Potency result (in [6]; in test [2]; in the test on CRL-7250) was “inactive” throughout. For the same molecule, the Potency in test [4] was 17.2 µM (active). For the same molecule, the activity change, negative = inhibition in test [3] is -0.183%.

In the case of `Cc1[nH]c(/C=C2\C(=O)Nc3ccc(S(=O)(=O)N(C)c4cccc(Cl)c4)cc32)c(C)c1C(=O)N1CCN(C)CC1`, the Potency result (in test [18]; in test [19]; in test [2]; in the test on CRL-7250) was “inactive” in each case.

For `CCOC(=O)[C@H]1O[C@@H]1C(=O)N[C@@H](CC(C)C)C(=O)NCCC(C)C`, the Potency in [20] is 0.0681 µM (active). Moreover, the Potency result (in [2]; in the test on CRL-7250) was “inactive” in each case.

On to `CC1(C)OC(=O)C(OCC2CC2)=C1c1ccc(S(C)(=O)=O)cc1`, for which the call in test [15] and in [17] was inactive. The Potency result (in [16]; in test [2]; in the test with CRL-7250) was “inactive” in each case.

`CN1CCC(c2cn(C)c3ccc(OS(=O)(=O)c4c(F)cccc4F)cc23)CC1`: the Potency result (in test [18]; in the test with CRL-7250) was “inactive” in each case. In addition, the Potency in [19] is 11.2 µM (active).

In the case of `CC(=O)O[C@]1(C(C)=O)CC[C@H]2[C@@H]3C=C(Cl)C4=CC(=O)[C@@H]5C[C@H]5[C@]4(C)[C@@H]3CC[C@@]21C`, in [4], the Potency was 24.3 µM (active). In the test with CRL-7250, the Potency result was “inactive”.
